Laboratory results as given in article PMC4336329 (PLoS ONE, 2015).
The whole screen tested about 310,000 compounds, of which about 14,000 (4.5%) showed an effect of 50% or more. Effects have a minus sign here. The entries come from a sample that favours strong results as a whole.

Each compound was assayed against human ether-à-go-go-related gene (hERG) potassium channel (human, UniProt Q12809) (assay: primary screen, population patch clamp on CHO cells stably expressing hERG; higher = less effect of the substance).
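Note: peak tail current of the secondary pulse compared with the same well before compound.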

Sequence of human ether-à-go-go-related gene (hERG) potassium channel (Q12809 whole entry, looked up): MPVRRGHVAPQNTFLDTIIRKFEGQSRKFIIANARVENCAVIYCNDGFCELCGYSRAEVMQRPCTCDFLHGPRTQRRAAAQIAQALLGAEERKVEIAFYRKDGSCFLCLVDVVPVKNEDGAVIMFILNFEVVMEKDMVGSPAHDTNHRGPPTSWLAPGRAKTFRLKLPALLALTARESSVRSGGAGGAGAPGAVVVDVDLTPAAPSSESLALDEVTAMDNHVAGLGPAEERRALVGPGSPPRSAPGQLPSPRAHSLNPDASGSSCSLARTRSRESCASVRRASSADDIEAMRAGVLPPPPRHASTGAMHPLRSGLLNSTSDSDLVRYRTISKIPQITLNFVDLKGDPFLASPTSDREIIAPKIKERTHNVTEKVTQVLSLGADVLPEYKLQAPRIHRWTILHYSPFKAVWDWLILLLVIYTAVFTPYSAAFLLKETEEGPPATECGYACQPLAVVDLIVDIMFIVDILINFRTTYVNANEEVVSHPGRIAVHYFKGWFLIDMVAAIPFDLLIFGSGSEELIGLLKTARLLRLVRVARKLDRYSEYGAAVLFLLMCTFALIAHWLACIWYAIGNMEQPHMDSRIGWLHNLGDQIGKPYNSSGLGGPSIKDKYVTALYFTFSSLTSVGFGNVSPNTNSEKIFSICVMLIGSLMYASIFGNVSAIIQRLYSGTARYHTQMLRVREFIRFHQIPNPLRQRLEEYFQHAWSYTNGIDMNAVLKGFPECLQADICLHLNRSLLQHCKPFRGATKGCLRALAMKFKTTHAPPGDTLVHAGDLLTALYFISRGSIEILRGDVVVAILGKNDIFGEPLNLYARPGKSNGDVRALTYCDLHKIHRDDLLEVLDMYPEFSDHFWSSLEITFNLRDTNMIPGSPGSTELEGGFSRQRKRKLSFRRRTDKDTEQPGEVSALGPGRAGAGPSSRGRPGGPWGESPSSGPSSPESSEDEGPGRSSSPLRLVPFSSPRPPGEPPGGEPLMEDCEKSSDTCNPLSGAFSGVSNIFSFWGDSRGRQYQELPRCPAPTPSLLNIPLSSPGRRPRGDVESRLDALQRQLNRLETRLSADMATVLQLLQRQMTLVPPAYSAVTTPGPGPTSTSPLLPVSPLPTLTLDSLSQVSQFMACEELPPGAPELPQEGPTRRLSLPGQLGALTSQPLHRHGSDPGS

SMILES	hERG current change (%, negative = inhibition) at 10uM [%]
O=S(=O)(Nc1ccc(Cl)cc1)c1ccc2c(c1)CCO2	-3.21
CN1C(=O)C(=Cc2ccc(-c3cccc(Cl)c3)o2)C(=O)N(C)C1=O	10.2
O=C(NC(=S)NCC1CCCO1)c1ccc([N+](=O)[O-])cc1 (stereo not drawn)	-16.6
CC(C)(C)OC(=O)N[C@@H](CC(=O)OCc1ccccc1)C(=O)O	10.9
CN(C)C1(CNC(=O)C2CCN(S(=O)(=O)c3cc(Cl)ccc3Cl)CC2)CCCCC1	-64.1
CN(Cc1ccccn1)C(=O)C1CCC(=O)N(Cc2cccc(C(F)(F)F)c2)C1 (stereo not drawn)	-15.7
O=C(O)CCCNC(=O)Cc1ccccc1	5.08
COc1ccc(S(=O)(=O)CCC(=O)N2CCN(c3ccc(F)cc3)CC2)cc1	-59.7
Nc1nc(NC(=O)/C=C/c2ccccc2)nn1-c1ccccc1	-32.6
CN(C)c1ccc(N/C=C/C(=O)c2ccco2)cc1	4.67
CC(C)CC(c1nnnn1Cc1cccs1)N1CCN(c2nc3ccccc3s2)CC1 (stereo not drawn)	0.473
CCOC(=O)C1CCN(C2=NC(=O)/C(=C/c3ccc(Cl)cc3)S2)CC1	-64.8
COc1ccccc1NC(=O)C1=C(C)Nc2nc(CCCO)nn2C1c1ccc2c(c1)OCO2 (stereo not drawn)	7.42
CCOc1ccc(CCNC(=O)C2CCN(c3nnc(-n4cccc4)s3)CC2)cc1	-0.834
Nc1ccccc1Nc1ccncc1[N+](=O)[O-]	20
O=C1c2ccccc2C(=O)N1CCCCN(C(=O)c1cccc([N+](=O)[O-])c1)c1ccc(Cl)cc1	-7.96
CCCCN(C)C(=O)c1ccc2c(c1)S(=O)(=O)c1ccccc1C2=O	-24.4
COc1ccc(C2=NOC(Cn3nc(C(=O)NCc4ccc5c(c4)OCO5)cc3-c3ccccc3)C2)cc1 (stereo not drawn)	-17.4
CSc1ccc(CN(C)CC(=O)NC(C)c2ccccc2)cc1 (stereo not drawn)	-83.9
O=C(Cn1cnnn1)Nc1cccc(S(=O)(=O)N2CCCCC2)c1	18.2
Cc1ccc(-c2ccc(=O)n(CCC(=O)NCc3ccccn3)n2)cc1	-61
COC(=O)CN=C1OC(=O)N2C(=O)C3=C4[C@@H](C[C@H]5C(=O)N(c6ccccc6)C(=O)[C@H]5[C@H]4[C@@]12Cc1ccccc1)[C@H]1C(=O)N(c2ccccc2)C(=O)[C@H]1[C@H]3C	4.25

SMILES	hERG current change (%, negative = inhibition) at 10uM [%]
COc1cc(C)c(NC(=S)Nc2cccc(Cl)c2)cc1OC	6.72
CO[C@@H]1[C@@H](O[C@@H]2O[C@H](C)[C@@H](O[C@H]3C[C@@](C)(OC(=O)CC(C)C)[C@@H](O)[C@H](C)O3)[C@H](N(C)C)[C@H]2O)[C@@H](CC=O)C[C@@H](C)[C@@H](O)C=CC=CC[C@@H](C)OC(=O)C[C@H]1OC(C)=O	-6.51
O=C(O)c1cc2c(cn1)[nH]c1ccccc12	10.9
Cc1ccc(CNC(=O)CC(C)S(=O)(=O)c2ccc3c(c2)NC(=O)CO3)cc1 (stereo not drawn)	-22.1
CCOc1ccccc1CN1CCN(Cc2ccc3cc(F)ccc3n2)CC1CCO (stereo not drawn)	-65.7
Cc1c(CCC(=O)NCCCn2ccnc2)c(=O)oc2cc3occ(C(C)(C)C)c3cc12	-77.7
COc1ccc(NC(=S)N(Cc2ccc(C)cc2)Cc2ccccn2)cc1	-50.5
CCN(CC)CCNC(=O)c1cc([N+](=O)[O-])c(N(C)C)cc1OC.Cl	-12
O=C(COc1ccc(Br)cc1)N1CCCCCC1	-22.9
O=C(Nc1cccc(F)c1)C1CCN(C(=O)Cc2ccccc2)CC1	-7.55
Cc1cccnc1NC(=O)c1cccc(S(=O)(=O)N2CCCC2)c1	-8.13
Cc1ccc(CCNC(=O)C2CCN(c3nn4c(=O)cc(C)nc4s3)CC2)cc1	-33.4
CC1CCCCN1C(=O)c1ccc(COc2ccc([N+](=O)[O-])cc2)o1 (stereo not drawn)	-69.9
CNC(=S)Nc1ccc([N+](=O)[O-])cc1	11.9
CCCN1Cc2cccc(C(=O)N3CCN(c4cc(Cl)ccc4C)CC3)c2C1=O	-52.5
CCOc1ccccc1CN1CCN(CCCc2ccccc2)CC1CCO (stereo not drawn)	-64.9
CCCCC(CC)C(=O)Nc1cc(C(=O)NCc2ccc(C)cc2)ccc1N1CCC2(CC1)CC(c1ccccc1)=NO2 (stereo not drawn)	2.86
COC(=O)c1ccc2nc(C)cc(Nc3ccc(N(C)C)cc3)c2c1.Cl	-67.1
O=C(NNc1ccccc1)C(=O)NNS(=O)(=O)c1ccc(CCCl)cc1	2.82
CC(Oc1ccc2c3c(c(=O)oc2c1)CCC3)C(=O)NC1CCN(Cc2ccccc2)CC1 (stereo not drawn)	-47.9
O=C(NCC(c1ccco1)N1CCN(c2ccccc2)CC1)c1ccc2c(c1)OCO2 (stereo not drawn)	-5.86
CN(C)S(=O)(=O)N1CCN(c2cc(Cl)ccc2Cl)CC1	-8.38

SMILES	hERG current change (%, negative = inhibition) at 10uM [%]
COc1ccccc1CNC(=O)CN(c1ccc(C)cc1)S(=O)(=O)c1c(C)nn(C)c1C	-24.1
COc1ccc(-c2nc3cc(C)ccn3c2NCc2ccc3c(c2)OCO3)cc1	-67.5
COc1ccc(C[C@H]2CN3C(=NC[C@H]3C)N2CCNC(=O)CCC2CCCCC2)cc1	-69
COc1ccc(C2/C=C\CN(C(=O)OCc3ccccc3)CC(=O)N2Cc2ccc(F)cc2)cc1 (stereo not drawn)	-26
O=C(NCCc1ccccc1)c1ccco1	0.15
O=C(CCCn1c(SCC(=O)NC2CCCCC2)nc2ccccc2c1=O)NCC1CCCO1 (stereo not drawn)	-61.5
CC12CN(C(=O)c3ccccc3Br)CC(C)(CN(C(=O)c3ccccc3Br)C1)C2=O	-4.96
COCCNC(=S)Nc1ccc2nc(N3CCOCC3)cc(C)c2c1	-0.507
COc1cc(NC(=O)C2CC2)c(OC)cc1NC(=O)CCC(=O)NC1CCN(Cc2ccccc2)CC1	2.82
Cc1c(NC(=O)C(C)OC(=O)CC2CC3CCC2C3)c(=O)n(-c2ccccc2)n1C (stereo not drawn)	-9.36
N#CC(=C1SC=CS1)c1nc(-c2ccccc2)cs1	9.47
CCN1/C(=C/c2ccc3ccccc3[n+]2CCCS(=O)(=O)[O-])C=Cc2cc(C)ccc21	24.2
Cc1ccc2[nH]c(=O)c(NC(N)=S)nc2c1	14
CNc1nc(NN)nc(Nc2ccccc2)n1	9.76
Cc1cc(N)ccc1NC(=O)CN1CCCC1	21.2
COc1ccccc1Oc1nc(C)c(C(C)=O)cc1C#N	14.8
COc1ccc(NC(=O)NNC(=O)C(C)Oc2ccc3ccccc3c2)cc1OC (stereo not drawn)	-16.2
Cc1cccc(OCC(=O)Nc2ccc3c(c2)nc(CCN2CCN(C)CC2)n3C)c1	-37.1
Cc1cc(C)cc(NC(=O)CSc2nc3c(c(=O)n2C)SC(C)C3)c1 (stereo not drawn)	3.64
COc1cc(Nc2nc3ccccc3nc2NS(=O)(=O)c2ccc([N+](=O)[O-])cc2)cc(OC)c1OC	-30.4
CCOC(=O)N1CCC(N2C(=O)c3ccccc3C2Nc2ccc(C)cc2)CC1 (stereo not drawn)	-32.8
CCOc1ccc2nc(N3CCC(C(=O)Nc4nnc(CC)s4)CC3)sc2c1	11.9

SMILES	hERG current change (%, negative = inhibition) at 10uM [%]
O=C(O)c1ccc(NC(=O)C2CCCCC2)cc1	-7.8
CCc1ccccc1NC(=O)CN1CCN(C(=O)COc2ccccc2C#N)CC1	-34.6
COCCC(=O)N1CCC(Oc2ccc(C(=O)NCc3ccon3)cc2)CC1	3.38
ClCC1NCC(c2ccccc2Cl)c2c1[nH]c1ccccc21 (stereo not drawn)	0.482
Cc1ccc(C)c(N2CCN(S(=O)(=O)c3ccc4c(c3)OCCO4)CC2)c1	3.7
O=C(CCC(=O)N1CCN(c2ccc(F)cc2)CC1)c1ccc(F)cc1	-69.4
CC(Oc1ccccc1)C(=O)N1CCC2(CC1)Oc1ccc(Cl)cc1C(=O)C21CC(c2ccccc2)=NO1 (stereo not drawn)	7.46
CC(=O)N(CCc1cccc(C)c1)Cc1cc2cc(C)ccc2[nH]c1=O	-5.71
CN(CC(=O)Nc1ccccc1C(F)(F)F)C(=O)CC1OC(=O)c2ccccc21 (stereo not drawn)	9.27
CC(C)Oc1ccc(S(=O)(=O)N2CCCCC2)cc1NC(=O)C1CSC2(C)CCC(=O)N12 (stereo not drawn)	-20.9
CCCC(c1nnnn1Cc1ccc(OC)cc1)N1CCN(C(=O)c2ccco2)CC1 (stereo not drawn)	-51.3
COc1ccc(C)cc1NC(=O)CCN1CCN(c2ccccc2)CC1	-10.3
COCCCn1c(=N)c(C(N)=S)cc2c(=O)n3cccc(C)c3nc21	-84.3
Fc1ccc(-c2nc3ccccn3c2NCc2ccc3c(c2)OCO3)cc1	-24.3
O=C(CCC(F)(F)F)N1CCCC(N2CCN(c3cccc(Cl)c3)CC2)C1 (stereo not drawn)	-46.8
CC(C)CCCN1C(Nc2ccccc2)=NC[C@@H]1Cc1ccccc1	-62.3
O=c1cc(NS(=O)(=O)c2ccccc2)nc(SCc2ccccc2Cl)[nH]1	6.99
CC(=O)Nc1cc(C(=O)N2CCCC2)ccc1Sc1ccc(C)cc1	-30.5
CCOC(=O)C(Sc1nnc2c3ccccc3n(CC)c2n1)C(=O)OCC	-28.7
Cl.OCCN1CCN(CC(O)COCc2ccc3c(c2)OCO3)CC1 (stereo not drawn)	-1.01
O=C(CSc1nnc(-c2ccc(Cl)cc2)n1-c1ccc(Cl)cc1)N/N=C/c1ccco1	-41.7
